# Results filed as inconclusive are left out. Calls of active or inactive are those of the source. The call rests on the fitted dose curve; in most records, active means well fitted cell-killing curve with a large enough effect in the repeat runs; inconclusive means weak or mixed curves; inactive means flat fitted curve, though single readings scatter.
# Experiment: qHTS RealTime-Glo MT Cell Viability Assay in HepG2 cells - 16 hour (AID 1224885); further: nearly all actives have a fitted effect of over 50% in size
# Settings: RealTime-Glo luminescence; series mostly up to 76.8 µM; activity change, negative = cytotoxic: at the top concentration
# Outline: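 Tox21 10K library screened in qHTS format on HepG2 cells carrying RealTime-Glo reagents. Compounds were added after a 5 h preincubation, and the luminescent signal from continuous culture was measured repeatedly during 40 h treatment.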
# On the % scale 0 is the no-effect control and ±100 the full control effect.
row,SMILES,"activity change, negative = cytotoxic"
1,C[N+](C)(C)CC(O)CCl (stereo not drawn),-3.06% (inactive)
2,CCNC(=O)/C=C/c1cccc(Br)c1,0.311% [at 35.3 µM] (inactive)
3,BrC/C=C/CBr,4.65% [at 15.8 µM] (inactive)
4,O=C(O)c1c(Cl)ccc(Cl)c1Cl,0.204% (inactive)
5,CCCCCCCCCCCCCCCCI,-8.4% [at 15.8 µM] (inactive)
6,COc1ccc(OC)c(NC(=O)CC(C)=O)c1,1.27% (inactive)
7,CN(C)CCOCCN(C)CCO,1.05% (inactive)
8,CCCCC/C=C/CC(=O)OC,-0.423% (inactive)
9,CCCCCCCCCCCCOC(C)=O,-0.141% (inactive)
10,COc1cc2c3cc1Oc1cc(ccc1O)C[C@@H]1c4c(cc(OC)c(O)c4Oc4ccc(cc4)C[C@@H]3N(C)CC2)CC[N+]1(C)C,3.45% [at 35.3 µM] (inactive)
11,O=C(O)CCNC(=O)c1ccccc1,1.82% [at 35.3 µM] (inactive)
12,C=C[Si](C)(C)O[Si](C)(C)C=C,0.0678% (inactive)
13,Nc1cc(C(=O)O)ccc1Cl,1.61% (inactive)
14,NC(=O)C1(N2CCCCC2)CCN(CCCC(=O)c2ccc(F)cc2)CC1,-0.552% [at 35.3 µM] (inactive)
15,N#CCCOCCOCCC#N,3.06% (inactive)
16,C[C@H](CCC(=O)NCC(=O)O)[C@H]1CC[C@H]2[C@@H]3[C@H](O)C[C@@H]4C[C@H](O)CC[C@]4(C)[C@H]3C[C@H](O)[C@]12C,-0.388% (inactive)
17,CCS(=O)(=O)CCn1c([N+](=O)[O-])cnc1C,-1.36% [at 35.3 µM] (inactive)
18,CC(C)(c1ccc(Oc2ccc3c(c2)C(=O)OC3=O)cc1)c1ccc(Oc2ccc3c(c2)C(=O)OC3=O)cc1,2.32% (inactive)
19,C=CCOc1c(Br)cc(Br)cc1Br,-8.06% (inactive)

row,SMILES,"activity change, negative = cytotoxic"
1,O=C(O)/C=C/c1ccccc1,4.62% (inactive)
2,CC1=NN(c2ccc(S(=O)(=O)O)cc2)C(=O)C1N=Nc1ccccc1 (stereo not drawn),-0.551% (inactive)
3,CCCCC(CC)C(=O)OC(C)C (stereo not drawn),0.562% (inactive)
4,SCCSCCS,1.79% (inactive)
5,Cc1cccc(C(=O)O)c1[N+](=O)[O-],1.27% (inactive)
6,Cc1ccccc1N1CCN(CCc2nnc3n2CCCC3)CC1,1.66% [at 35.3 µM] (inactive)
7,OC(CCN1CCCCC1)(c1ccccc1)c1ccccc1,1.69% [at 35.3 µM] (inactive)
8,CN(C)CCCNCCC#N,-0.354% (inactive)
9,c1ccccc1,-9.47% (inactive)
10,O=CN1CCOCC1,0.492% (inactive)
11,CC(Cl)COP(=O)(OCC(C)Cl)OCC(C)Cl (stereo not drawn),0.436% (inactive)
12,CCC1COC(=O)O1 (stereo not drawn),1.41% (inactive)
13,O=C1OC(=O)c2cc(Oc3ccc4c(c3)C(=O)OC4=O)ccc21,-4.25% (inactive)
14,CCN(CCC#N)c1ccccc1,0.186% (inactive)
15,CCCCCCCC/C=C\CCCCCCCC(=O)OC[C@@H](O)[C@H]1OC[C@H](O)[C@H]1O,11% (inactive)
16,CCC1Nc2cc(Cl)c(S(N)(=O)=O)cc2S(=O)(=O)N1 (stereo not drawn),-1.52% [at 35.3 µM] (inactive)
17,CNC(=O)NC,0.983% (inactive)
18,CCC(CO)CO,0.208% (inactive)
19,NC(Cc1c[nH]c2ccccc12)C(=O)O (stereo not drawn),2.86% [at 35.3 µM] (inactive)
